Bioassay records deposited in PubChem BioAssay by National Center for Advancing Translational Sciences (NCATS).
Pf growth 48h – inhibits P. falciparum growth in the first generation, 48 h | P. falciparum luciferase growth in erythrocytes, 48 h | Potency, µM (series often up to 28.7 µM), for inactives: at the top dose activity change, negative = inhibition, actives largely listed as inhibitors | 310,000 compounds, 5.9% hits | AID 504832
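Read-out is firefly luciferase luminescence from an integrated reporter in P. falciparum, so falling signal marks reduced parasite growth. Infected erythrocytes were at 2% hematocrit and 0.1% parasitemia (final) in Albumax-supplemented RPMI 1640.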
Vaccinia Venus – inhibitors of vaccinia virus (Venus reporter); Vaccinia virus Venus reporter expression, fluorescence; Potency, µM (highest dose often 36.5 µM), without a hit: at the highest dose activity change, negative = inhibition, most hits filed as inhibitors; 330,000 compounds, 0.46% hits; AID 720580; calls by dose curve; tested in A549 cells; further: nearly all actives have a fitted effect of over 30% in size
VACV mCherry inh – vaccinia inhibition (mCherry reporter); Potency, µM (highest dose often 36.5 µM), for the others: top-dose activity change, negative = inhibition, actives largely listed as inhibitors; Vaccinia virus mCherry reporter infection, fluorescence; 310,000 compounds, 0.63% hits; calls by dose curve; tested in A549 cells; further: nearly all actives have a fitted effect of over 35% in size
Pf growth 96h – P. falciparum growth inhibition at 96 hours. P. falciparum luciferase reporter growth, 96 h. Potency, µM (doses to about 28.7 µM), inactives show at the highest dose activity change, negative = inhibition, hits mostly inhibitors. 320,000 compounds, 6.9% hits. AID 504834
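Two-generation exposure (96 h) targets delayed-death phenotype. Reporter parasites carrying integrated firefly luciferase, in red cells at 2% hematocrit and 0.05% parasitemia final, kept at 37 C, 5% CO2; luminescence loss indicates inhibition.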
AMA1 RON2 block – disrupts binding of P. falciparum AMA1 to RON2; AlphaScreen AMA1-biotinylated RON2 peptide binding; Potency, µM (doses to about 58.2 µM), inactives show top-dose activity change, negative = inhibition, usual class: inhibitors; 360,000 compounds, 0.2% hits; AID 720542;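 further: 0% = vehicle wells and -100% = peptide control; nearly all actives have a fitted effect of over 45% in size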
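AMA1 (3D7) with his tag at 25 nM final met compounds first, then biotinylated RON2 peptide at 25 nM; detection used donor plus acceptor beads, 10 µg/mL apiece, read by AlphaScreen after 30 min at room temperature.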
Starred values were filed as active, the others as inactive; i = inactive; ? = inconclusive; nt = no result shown; [ ] = another dose, or the depositor's remark. Rows were chosen to be rich in hits. Some 8.7% of all compounds tested hit in one or more screens of this group. Unless noted, the call rests on the fitted dose curve; in most records, active means well fitted curve in the direction sought with a large enough effect; inconclusive means small, poorly fitted or top-dose-only effect, or another doubt; inactive means no such curve, though single readings can be large; an effect the other way counts as inactive or inconclusive. Unless noted, on the % scale 0 is the no-effect control and ±100 the full control effect; potency means the concentration at half of the fitted maximal effect.

SMILES	Pf growth 48h	Vaccinia Venus	VACV mCherry inh	Pf growth 96h	AMA1 RON2 block
Cc1c(C(=O)Nc2ccccc2Br)oc2ccc(S(=O)(=O)N3CCOCC3)cc12	nt	?	-7.1%	nt	nt
COc1cc(C2NC(=O)NC(C)=C2C(=O)OC2CCC(C)CC2)ccc1O (stereo not drawn)	11.7µM*	nt	nt	2.62µM*	-8.0%
COc1ccc(-c2noc(CCC(=O)NCCc3ccccc3)n2)cc1OC	?	nt	nt	?	1.6%
COc1ccc(-c2nc3ccc(C4=C(C)CC(=O)NN4)cc3[nH]2)cc1	?	nt	nt	7.57µM*	nt
COc1ccc(C)cc1NC(=O)C(Sc1nnc(-c2ccncc2)n1-c1ccc(Cl)cc1)c1ccccc1 (stereo not drawn)	?	?	?	10.4µM*	-29.9%
Cc1cc(C)c2nc(C(F)(F)F)c(C#N)c(N)c2c1	nt	-10.5%	-12.7%	43.9%	-5.0%
COc1cc(O)ccc1-c1nc2cc(C)ccn2c1Nc1ccccc1C	nt	-12.2%	-5.9%	nt	nt
COc1ccc(/C=N/NC(=O)c2ccco2)cc1COc1ccc(F)cc1	9.28µM*	nt	nt	?	-8.9%
COc1ccccc1-c1cc(C(F)(F)F)c(C#N)c(=O)[nH]1	-25.2%	-9.3%	i	-40.8%[1.15 µM]	-12.4%
N#Cc1cccc(-c2ccc3ncnc(NCc4cccnc4)c3c2)c1	nt	16.8%	i	nt	nt
CC1(C)Cc2c(c(N3CCOCC3)nc3snc(NC(=O)c4ccccc4)c23)CO1	nt	-0.5%	-7.3%	8.28µM*	30.5%
S=C(NCc1ccco1)N1CCN(Cc2ccc(Cl)cc2Cl)CC1	?	-28.1%	nt	10.4µM*	-13.5%
CCC(C)n1cnc2c(c1=O)c1nc3ccccc3nc1n2-c1ccc2c(c1)OCCO2 (stereo not drawn)	13.7%	nt	nt	13.1µM*	-8.6%
Cc1nc2nc(C)c(NS(=O)(=O)c3ccc(F)cc3)c(=O)n2[nH]1	nt	-5.1%	-1.2%	nt	nt
CCN(CC(=O)Nc1ccccc1OC)CC(=O)Nc1ccccc1C(F)(F)F	?	-20.8%	-14.0%	-26.0%	46.8%
C(=N\N1CCN(Cc2ccccc2)CC1)/c1ccc(-c2ccccc2)cc1	-4.8%	nt	nt	19.0%	21.8%
O=C1C(Nc2ccc(O)cc2)=C/C(=N/S(=O)(=O)c2cccs2)c2ccccc21	?	2µM*	?	0.465µM*	25.1µM*
CCOC(=O)Nc1ccc([N+](=O)[O-])cc1OC	nt	-10.9%	-6.1%	nt	-12.3%
COc1cc(C(=O)N2CCC(NC(=O)C(Cc3ccccc3)NC(C)=O)CC2)cc(OC)c1OC (stereo not drawn)	?	nt	nt	11.7µM*	10.6%
Cc1ccc(OCC(=O)Nc2nc(-c3ccccn3)cs2)c(C)c1	-18.3%	-5.8%	-18.2%	?	96.3%
CC(C)N(C(=O)[C@H]1C[C@H](CC(=O)NCc2cccc(C(F)(F)F)c2)C(=O)N2CCc3c([nH]c4ccc(Cl)cc34)[C@]12C)C(C)C	nt	11.2µM*	?	nt	1.7%
NC1=NC2(CCCCC2)N=C(Nc2ccc(F)cc2F)N1	?	nt	nt	3.7µM*	16.4%
CCc1ccc(NC(=O)Cn2c(=O)n(Cc3ccco3)c(=O)c3oc4ccccc4c32)cc1	nt	-7.7%	-12.1%	nt	nt
O=C(Nc1nc(-c2ccccn2)cs1)Nc1ccc(F)cc1F	1.47µM*	?	3.98µM*	1.65µM*	87.7%
O=C(Nc1cc(Br)ccc1O)c1cnn2c(C(F)F)cc(C3CC3)nc12	4.15µM*	?	-23.9%	-22.6%	0.0%
CC[n+]1ccc(C)c2cc(S(=O)C(F)(F)F)ccc21 (stereo not drawn)	3.7µM*	nt	nt	?	-9.5%
COc1ccc(-n2nnnc2SCC(=O)NC2CC2)cc1	-12.8%	nt	nt	8.9%	0.0%
CCCSc1ccc([C@@H]2[C@H]3C(=O)N(CC)C(=O)[C@H]3[C@]3(C(=O)OC)CCCN23)cc1	9.28µM*	-12.1%	i	14.7µM*	-1.1%
Cn1c(C(=O)N2CCC(C(=O)N3CCOCC3)CC2)cc2sccc21	24.3%	-2.3%	i	11.7µM*	0.0%
Fc1ccc(Cn2c(-c3cccc(Br)c3)nc3ccccc32)cc1	nt	-4.0%	-9.7%	nt	nt
